Assay results: a collection of fitness landscapes (doi:10.1126/science.1257360)
Over roughly 140,000 sequences, “enrichment ratio after two sorts for PhoP signalling” has its median near 0; the highest 2% begin near 11. Only a selection was taken, and the highest values are over-represented in it overall.

B1: PhoQ; a variant is named by its letters at X, in order, P23837 (parent)
chain: MKKLLRLFFPLSLRVRFLLATAAVVLVLSLAYGMVALIGYSVSFDKTTFRLLRGESNLFYTLAKWENNKLHVELPENIDKQSPTMTLIYDENGQLLWAQRDVPWLMKMIQPDWLKSNGFHEIEADVNDTSLLLSGDHSIQQQLQEVREDDDDAEMTHSVAVNVYPATSRMPKLTIVVVDTIPVELKSSYMVWSWFIYVLSANLLLVIPLLWVAAWWSLRPIEALAKEVRELEEHNRELLNPATTRELTSLVRNLNRLLKSERERYDKYRTTLTDLTHSLKTPLXXLQXXLRSLRSEKMSVSDAEPVMLEQISRISQQIGYYLHRASMRGGTLLSRELHPVAPLLDNLTSALNKVYQRKGVNISLDISPEISFVGEQNDFVEVMGNVLDNACKYCLEFVEISARQTDEHLYIVVEDDGPGIPLSKREVIFDRGQRVDTLRPGQGVGLAVAREITEQYEGKIVAGESMLGGARMEVIFGRQHSAPKDE

Variants of: B1
Experiment: enrichment ratio after two sorts for PhoP signalling (ratio (wild type AVST 3.29)); higher = more functional
Details: with PhoP (E. coli)

Variant	enrichment ratio
GQTA	≤ 0.25
QQPV	≤ 0.25
TPAE	≤ 0.25
VMCM	≤ 0.25
QQDM	≤ 0.25
SEES	6.49
LFRE	≤ 0.25
EYQC	≤ 0.25
FVCF	12
GNCF	6.9
GVCF	25
MVCF	5.97
NVCF	≤ 0.25
PVCF	≤ 0.25
KKRY	≤ 0.25
LMRK	≤ 0.25
KFQK	≤ 0.25
KDWW	≤ 0.25
TEMR	12.2
NEIG	≤ 0.25
TEMV	20.2
TEEV	≤ 0.25
MEIG	8.35
TEMS	11.4
TEMD	1.58

Variant	enrichment ratio
TEGR	≤ 0.25
TEIG	18.6
TEMW	≤ 0.25
HRMR	≤ 0.25
TEYV	4.31
VAVY	≤ 0.25
IKRV	≤ 0.25
WDMR	≤ 0.25
RSTE	≤ 0.25
RVPP	≤ 0.25
KQPC	≤ 0.25
EFMI	≤ 0.25
QNHE	≤ 0.25
HRLN	≤ 0.25
REIC	≤ 0.25
VPQL	≤ 0.25
TEWV	18.4
TEGG	5.71
TEMG	19.1
TEHV	10.3
TEMK	32.5
TEVG	10.9
NRMK	≤ 0.25
KRMK	≤ 0.25
KSWV	≤ 0.25

Variant	enrichment ratio
TEGV	12.6
TGGV	4.98
HPWV	≤ 0.25
GQIN	≤ 0.25
NEIF	≤ 0.25
PWWM	≤ 0.25
LMKL	≤ 0.25
AMSP	≤ 0.25
LRMY	≤ 0.25
MEAG	≤ 0.25
TEAG	19.7
TEMI	51.6
TEMY	12.3
NEAG	2.93
TEMT	7.24
TEMA	38.6
TRMY	0.856
KRMA	≤ 0.25
TEMF	5.53
SRMA	≤ 0.25
KIPV	≤ 0.25
QTVW	≤ 0.25
FSFP	≤ 0.25
AQCS	11.1
AQGM	13.3

Variant	enrichment ratio
AQGR	≤ 0.25
AQCA	32.5
AQCI	8.62
EQCQ	≤ 0.25
AQQP	≤ 0.25
AIFM	≤ 0.25
AQFM	12.2
AQGD	≤ 0.25
AKFM	0.887
AQCQ	31.6
NSDI	≤ 0.25
SHDW	≤ 0.25
PPSE	≤ 0.25
GEHW	≤ 0.25
SDNF	≤ 0.25
WLKM	≤ 0.25
FCKF	≤ 0.25
MLLR	≤ 0.25
FQAN	≤ 0.25
ILQV	≤ 0.25
ELVF	≤ 0.25
YMHL	≤ 0.25
ENAI	≤ 0.25
AQRM	≤ 0.25
AQWM	≤ 0.25

Variant	enrichment ratio
AQCK	29.5
EQPV	≤ 0.25
NEVC	≤ 0.25
GEEL	≤ 0.25
SRLL	10.3
SNLL	18.5
CFLL	≤ 0.25
TGLL	12.6
NGLL	3.87
SPLL	≤ 0.25
GEGL	≤ 0.25
GELL	12.9
ANLL	13.4
APLL	≤ 0.25
ALLL	8.77
FYWW	≤ 0.25
TYKE	≤ 0.25
SNRC	≤ 0.25
GTRN	≤ 0.25
HRVR	≤ 0.25
LSWW	≤ 0.25
ACNW	≤ 0.25
QYTV	≤ 0.25
PYEY	≤ 0.25
MGMC	5.27

Variant	enrichment ratio
FGLL	12.6
THLL	14
YHLL	≤ 0.25
NHLL	≤ 0.25
QGLL	10.4
TILL	0.421
FGNL	≤ 0.25
FDLL	≤ 0.25
TDLL	11.8
KDLL	≤ 0.25
SGLL	19.8
IMDM	≤ 0.25
IQAN	≤ 0.25
PYDA	≤ 0.25
PKEG	≤ 0.25
VQIN	≤ 0.25
QPDT	≤ 0.25
LCFE	≤ 0.25
CCPF	≤ 0.25
HHCS	≤ 0.25
ITLL	7.22
SMLL	11.2
GLLL	11.7
CTLL	0.613
SMLA	6.54

Variant	enrichment ratio
GLLA	≤ 0.25
MVLL	7.33
SELL	16.3
QELL	≤ 0.25
TTLL	17.7
SMLS	6.78
HWCD	2.96
RPRI	≤ 0.25
VRDD	≤ 0.25
KIGV	≤ 0.25
THDR	≤ 0.25
AYVL	≤ 0.25
MAPF	≤ 0.25
SDCN	4.78
WMRH	≤ 0.25
DNPC	≤ 0.25
MNLL	12.4
SQLL	12.5
KYLL	≤ 0.25
MCLL	8.32
AGLL	14.6
RGLL	≤ 0.25
TNLL	4.87
GYLL	≤ 0.25
DPLL	≤ 0.25

Variant	enrichment ratio
GGLL	12.7
QKGI	≤ 0.25
VHAG	≤ 0.25
IAYV	≤ 0.25
FDHC	≤ 0.25
EIDC	≤ 0.25
SSGH	7.6
QDTV	≤ 0.25
ILKM	≤ 0.25
MGGL	4.99
SLLL	5.02
IILL	1.2
KQLL	≤ 0.25
MGLL	14.3
MGRL	≤ 0.25
STLL	16.4
VTLL	17.8
SFLL	3.56
VTLA	5.19
VYLL	≤ 0.25
SALL	18.6
PQRH	≤ 0.25
LTHP	≤ 0.25
TKSQ	2.92
HTAI	≤ 0.25

Variant	enrichment ratio
KTTI	≤ 0.25
LGSF	≤ 0.25
YVWK	≤ 0.25
IDNN	≤ 0.25
YYLL	≤ 0.25
YTLL	9.09
ATLL	20.5
ADLL	9.99
TPLL	≤ 0.25
GSRL	≤ 0.25
IQLL	0.329
TQLL	18.9
FTLL	11.6
EQLL	≤ 0.25
AHLL	9.28
GSLL	14.1
VRSK	≤ 0.25
LRNP	≤ 0.25
AMGN	1.38
QRDR	≤ 0.25
FIYI	≤ 0.25
ITNW	≤ 0.25
WLSG	≤ 0.25
FDMD	≤ 0.25
MVGW	≤ 0.25

Variant	enrichment ratio
DRLW	≤ 0.25
LNLL	≤ 0.25
GNLL	15.3
QCLL	2.35
NPLL	≤ 0.25
NILL	0.938
GILL	18.2
GTLL	12.4
GICL	9.48
GCLL	18.3
WILL	≤ 0.25
KCLL	≤ 0.25
LTLL	3.06
TKDY	≤ 0.25
KPVK	≤ 0.25
ICMI	≤ 0.25
SFHP	≤ 0.25
YHHD	≤ 0.25
AQVH	7.73
GEFP	≤ 0.25
VRNY	≤ 0.25
YALL	10.6
GALL	13.8
HILL	≤ 0.25
GNAL	7.59

Variant	enrichment ratio
GAAL	≤ 0.25
SKLT	4.23
GIAL	13
SKLL	14
WKIW	≤ 0.25
PCAY	≤ 0.25
QHAW	≤ 0.25
LSTI	≤ 0.25
GWLL	≤ 0.25
KRIA	≤ 0.25
FCYK	≤ 0.25
PGQT	≤ 0.25
QFAV	≤ 0.25
FDWQ	≤ 0.25
SGCY	10.6
AICV	15.3
WICR	≤ 0.25
NICR	≤ 0.25
AICR	11.2
NICI	≤ 0.25
AIMR	16.6
WICV	≤ 0.25
ADCV	≤ 0.25
KKMR	≤ 0.25
AHMR	≤ 0.25

Variant	enrichment ratio
NICK	14.4
NIWM	≤ 0.25
IVKK	≤ 0.25
LSQL	≤ 0.25
TSAF	7.11
PIGM	≤ 0.25
AICA	3.23
AICI	16.9
AILH	3.54
AIGM	8.76
AHYP	≤ 0.25
AICS	18.9
ADYP	≤ 0.25
WICS	≤ 0.25
AIWM	≤ 0.25
AIYP	12.7
AICK	24.4
NICS	≤ 0.25
MWPS	≤ 0.25
VCLF	0.991
LARM	≤ 0.25
VEST	4.04
APVK	≤ 0.25
HAAR	≤ 0.25
AICE	14.2

Variant	enrichment ratio
AIIE	≤ 0.25
AHCE	≤ 0.25
HKRT	≤ 0.25
NRGY	≤ 0.25
DMWC	≤ 0.25
MNAV	2.67
SNAE	7.95
TNAE	≤ 0.25
AKAV	0.73
TNAS	13.9
SQAV	6.43
MNAS	6.24
TNAT	11
SNAV	12.6
ANAE	≤ 0.25
TNAV	27.6
ANAV	14.3
